Results taken from ChEMBL document CHEMBL1961873, “Compounds: GSK PKIS; Assays: Nanosyn kinase panel” (2012).

target: T1, Ephrin type-B receptor 4 (Homo sapiens) (UniProt P54760); details: at 0.1 µM
T1 sequence (whole entry): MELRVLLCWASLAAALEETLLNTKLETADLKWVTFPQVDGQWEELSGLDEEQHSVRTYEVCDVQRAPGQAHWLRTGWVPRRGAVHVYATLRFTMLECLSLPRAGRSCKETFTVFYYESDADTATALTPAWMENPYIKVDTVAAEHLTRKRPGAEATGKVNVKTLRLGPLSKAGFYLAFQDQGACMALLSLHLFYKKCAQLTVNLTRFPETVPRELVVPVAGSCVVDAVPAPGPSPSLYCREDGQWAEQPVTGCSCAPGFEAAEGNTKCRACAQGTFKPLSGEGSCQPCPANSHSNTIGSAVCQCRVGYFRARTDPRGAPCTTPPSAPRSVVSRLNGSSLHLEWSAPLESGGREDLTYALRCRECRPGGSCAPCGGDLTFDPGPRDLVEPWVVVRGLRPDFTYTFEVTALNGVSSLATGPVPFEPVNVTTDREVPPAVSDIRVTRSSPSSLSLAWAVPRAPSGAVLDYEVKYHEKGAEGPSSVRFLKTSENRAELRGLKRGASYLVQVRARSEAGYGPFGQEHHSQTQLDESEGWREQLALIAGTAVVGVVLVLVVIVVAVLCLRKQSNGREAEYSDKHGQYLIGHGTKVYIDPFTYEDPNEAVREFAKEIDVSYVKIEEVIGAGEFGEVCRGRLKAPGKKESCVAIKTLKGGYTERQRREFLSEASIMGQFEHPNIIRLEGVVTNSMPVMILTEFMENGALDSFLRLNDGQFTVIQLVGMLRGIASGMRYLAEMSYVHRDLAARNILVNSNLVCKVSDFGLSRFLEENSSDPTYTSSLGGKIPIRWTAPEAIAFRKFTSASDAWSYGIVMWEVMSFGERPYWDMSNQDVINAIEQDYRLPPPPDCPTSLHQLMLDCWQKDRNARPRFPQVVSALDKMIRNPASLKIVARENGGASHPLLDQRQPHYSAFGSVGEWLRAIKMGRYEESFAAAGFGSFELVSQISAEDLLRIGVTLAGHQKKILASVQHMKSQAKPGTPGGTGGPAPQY

Which inhibition does the source give for `Fc1ccc(-c2cc(-c3c[nH]nc3-c3ccccn3)ccn2)cc1` here?
Its inhibition is 3.71%.

`Clc1ccc(-c2nn3ncccc3c2-c2ccnc(Nc3ccccc3)n2)cc1` was tested. Which inhibition did it give?
The inhibition was 6.02%.

Which inhibition does the source give for `CC1=C(C(=O)Nc2cc(Cl)c3[nH]ncc3c2)C(c2ccc(C(F)(F)F)cc2)CC(=O)N1` (stereo unspecified) here?
The inhibition was -1.21%.

`CC(C)(CO)CNC(=O)c1ccc2c(c1)/C(=N/Nc1ccc(S(N)(=O)=O)cc1)C(=O)N2` was tested. Which inhibition did it give?
The inhibition was -2.31%.

For `COc1cccc(-c2c[nH]c3c(N/N=C/c4ccncc4)ncnc23)c1`, which inhibition is on record?
The inhibition was 3.21%.

Which inhibition does the source give for `Cc1ccc(O)cc1Nc1ccnc2cc(-c3ccccn3)ccc12` here?
The inhibition was 87.3%.

Which inhibition does the source give for `Cc1cccc2c1NC(=O)/C2=N\Nc1ccc(S(N)(=O)=O)cc1` here?
Its inhibition is 1.36%.

How did the inhibition turn out when `CN1CCC(n2cnc(-c3ccc(F)cc3)c2-c2ccnc(Nc3ccccc3)n2)CC1` was run?
Its inhibition is 3.77%.

`COc1ccc2[nH]c3c4[nH]c5ccc(OC)cc5c4c4c(c3c2c1)C(=O)NC4=O` was tested. Which inhibition did it give?
The inhibition was -0.01%.

`CNC(=O)c1cncc(/C=C/c2ccccc2Cl)c1` was tested. Which inhibition did it give?
Its inhibition is -0.2%.

`COC(=O)Nc1nc2ccc(Oc3ccc(NC(=O)Nc4cccc(Cl)c4)cc3)cc2[nH]1` was tested. Which inhibition did it give?
Its inhibition is 4.66%.

With `COc1ccc(-c2cc(-c3c[nH]nc3-c3ccccn3)ccn2)cc1` as the compound, how does the inhibition read?
Its inhibition is 2.71%.

With `CCn1c(-c2nonc2N)nc2ccccc21` as the compound, how does the inhibition read?
Its inhibition is 1.03%.

How did the inhibition turn out when `COc1ccc(CNC(=O)c2ccc(-c3cc(-c4nnc(C)o4)ccc3C)cc2)cc1` was run?
Its inhibition is 1.69%.

How did the inhibition turn out when `Fc1cccc(COc2ccc(Nc3ncnc4sc(-c5ccco5)cc34)cc2Cl)c1` was run?
Its inhibition is 4%.

Which inhibition does the source give for `CCn1c(-c2nonc2N)nc2c(C#CC(C)(C)O)ncc(OC3CCNCC3)c21` here?
The inhibition was 1.92%.

How did the inhibition turn out when `CNC(=O)c1cc(-c2ccc(F)cc2)cc(-c2ccc(S(=O)(=O)N3CCCC3)cc2)c1N` was run?
The inhibition was 1.99%.

For `COc1cc(N2CCN(C(C)C)CC2)ccc1Nc1nc(Nc2ccc(F)cc2C(N)=O)c2cc[nH]c2n1`, which inhibition is on record?
The inhibition was 1.77%.

`CCn1c(-c2nonc2N)nc2cnc(Oc3cccc(NC(=O)c4ccc(N(C)C)cc4)c3)cc21` was tested. Which inhibition did it give?
Its inhibition is 0.67%.

Which inhibition does the source give for `COc1ccc2c(-c3ccnc(Nc4cccc(OC(F)(F)F)c4)n3)cnn2n1` here?
The inhibition was 0.79%.

With `NS(=O)(=O)c1ccc(N/N=C2\C(=O)Nc3ccc4ncccc4c32)cc1` as the compound, how does the inhibition read?
The inhibition was 2.29%.

Which inhibition does the source give for `O=C(Nc1n[nH]c2cc(-c3ccc(F)cc3)ccc12)C1CC1` here?
Its inhibition is 1.47%.

Which inhibition does the source give for `c1cc(-c2cnn3nc(N4CCOCC4)ccc23)nc(NC2CC2)n1` here?
Its inhibition is 0.45%.

Which inhibition does the source give for `CCc1nn2ncccc2c1-c1ccnc(NC2CC2)n1` here?
Its inhibition is 1.21%.

How did the inhibition turn out when `CN1CCC(n2cnc(-c3ccc(F)cc3)c2-c2ccnc(N)n2)CC1` was run?
The inhibition was 1.15%.

For `COc1ccc(-c2cc3c(N)ncnc3o2)cc1`, which inhibition is on record?
Its inhibition is 0.49%.

`COc1ccc(-c2oc3ncnc(N)c3c2-c2ccc(NC(=O)Nc3cc(C(F)(F)F)ccc3F)cc2)cc1` was tested. Which inhibition did it give?
The inhibition was 83.7%.

`COc1cc(Nc2nccc(Nc3ccc4c(C)n[nH]c4c3)n2)cc(OC)c1OC` was tested. Which inhibition did it give?
The inhibition was 11.2%.

How did the inhibition turn out when `COC(=O)c1sc(-n2cnc3cc(OC)c(OC)cc32)cc1OCc1ccccc1C(F)(F)F` was run?
The inhibition was 2.86%.

For `N#Cc1c(NC(=O)c2ccc(F)cc2)sc2c1CCCC2`, which inhibition is on record?
The inhibition was -0.69%.

Which inhibition does the source give for `NS(=O)(=O)c1ccc(Nc2ncc(-c3ccccc3)o2)cc1` here?
Its inhibition is 2.27%.

`CCn1cc(-c2ccnc3[nH]ccc23)c(-c2cccc(NC(=O)Nc3ccc(OCc4ccccc4)cc3)c2)n1` was tested. Which inhibition did it give?
Its inhibition is -1.27%.

With `c1ccc(-c2nc3n(c2-c2ccc4c(c2)OCO4)CCC3)nc1` as the compound, how does the inhibition read?
The inhibition was 0.53%.

target: T1, Ephrin type-B receptor 4 (Homo sapiens); details: at 1 µM

Which inhibition does the source give for `Fc1ccc(-c2cc(-c3c[nH]nc3-c3ccccn3)ccn2)cc1` here?
Its inhibition is 0.96%.

Which inhibition does the source give for `Clc1ccc(-c2nn3ncccc3c2-c2ccnc(Nc3ccccc3)n2)cc1` here?
Its inhibition is 37.2%.

For `CC1=C(C(=O)Nc2cc(Cl)c3[nH]ncc3c2)C(c2ccc(C(F)(F)F)cc2)CC(=O)N1` (stereo unspecified), which inhibition is on record?
Its inhibition is 0.29%.

Which inhibition does the source give for `CC(C)(CO)CNC(=O)c1ccc2c(c1)/C(=N/Nc1ccc(S(N)(=O)=O)cc1)C(=O)N2` here?
The inhibition was -0.62%.

`COc1cccc(-c2c[nH]c3c(N/N=C/c4ccncc4)ncnc23)c1` was tested. Which inhibition did it give?
The inhibition was 13.5%.

With `Cc1ccc(O)cc1Nc1ccnc2cc(-c3ccccn3)ccc12` as the compound, how does the inhibition read?
Its inhibition is 95.1%.

For `Cc1cccc2c1NC(=O)/C2=N\Nc1ccc(S(N)(=O)=O)cc1`, which inhibition is on record?
The inhibition was 2.09%.

How did the inhibition turn out when `CN1CCC(n2cnc(-c3ccc(F)cc3)c2-c2ccnc(Nc3ccccc3)n2)CC1` was run?
The inhibition was 12.6%.

`COc1ccc2[nH]c3c4[nH]c5ccc(OC)cc5c4c4c(c3c2c1)C(=O)NC4=O` was tested. Which inhibition did it give?
The inhibition was 4.21%.

How did the inhibition turn out when `CNC(=O)c1cncc(/C=C/c2ccccc2Cl)c1` was run?
Its inhibition is 4.63%.

`COC(=O)Nc1nc2ccc(Oc3ccc(NC(=O)Nc4cccc(Cl)c4)cc3)cc2[nH]1` was tested. Which inhibition did it give?
Its inhibition is 14.4%.

For `COc1ccc(-c2cc(-c3c[nH]nc3-c3ccccn3)ccn2)cc1`, which inhibition is on record?
Its inhibition is 2.68%.

With `CCn1c(-c2nonc2N)nc2ccccc21` as the compound, how does the inhibition read?
Its inhibition is 1.88%.

`COc1ccc(CNC(=O)c2ccc(-c3cc(-c4nnc(C)o4)ccc3C)cc2)cc1` was tested. Which inhibition did it give?
The inhibition was -0.88%.

With `Fc1cccc(COc2ccc(Nc3ncnc4sc(-c5ccco5)cc34)cc2Cl)c1` as the compound, how does the inhibition read?
Its inhibition is 2.19%.

Which inhibition does the source give for `CCn1c(-c2nonc2N)nc2c(C#CC(C)(C)O)ncc(OC3CCNCC3)c21` here?
Its inhibition is 1.63%.

For `CNC(=O)c1cc(-c2ccc(F)cc2)cc(-c2ccc(S(=O)(=O)N3CCCC3)cc2)c1N`, which inhibition is on record?
Its inhibition is 2.03%.

With `COc1cc(N2CCN(C(C)C)CC2)ccc1Nc1nc(Nc2ccc(F)cc2C(N)=O)c2cc[nH]c2n1` as the compound, how does the inhibition read?
Its inhibition is 1.31%.

How did the inhibition turn out when `CCn1c(-c2nonc2N)nc2cnc(Oc3cccc(NC(=O)c4ccc(N(C)C)cc4)c3)cc21` was run?
The inhibition was 0.71%.

For `COc1ccc2c(-c3ccnc(Nc4cccc(OC(F)(F)F)c4)n3)cnn2n1`, which inhibition is on record?
The inhibition was 4.73%.

Which inhibition does the source give for `NS(=O)(=O)c1ccc(N/N=C2\C(=O)Nc3ccc4ncccc4c32)cc1` here?
Its inhibition is 13.2%.

`O=C(Nc1n[nH]c2cc(-c3ccc(F)cc3)ccc12)C1CC1` was tested. Which inhibition did it give?
Its inhibition is 2.87%.

For `c1cc(-c2cnn3nc(N4CCOCC4)ccc23)nc(NC2CC2)n1`, which inhibition is on record?
The inhibition was 1.96%.

For `CCc1nn2ncccc2c1-c1ccnc(NC2CC2)n1`, which inhibition is on record?
Its inhibition is 3.43%.

With `CN1CCC(n2cnc(-c3ccc(F)cc3)c2-c2ccnc(N)n2)CC1` as the compound, how does the inhibition read?
Its inhibition is 2.9%.

Which inhibition does the source give for `COc1ccc(-c2cc3c(N)ncnc3o2)cc1` here?
The inhibition was 0.16%.

`COc1ccc(-c2oc3ncnc(N)c3c2-c2ccc(NC(=O)Nc3cc(C(F)(F)F)ccc3F)cc2)cc1` was tested. Which inhibition did it give?
Its inhibition is 96.6%.

How did the inhibition turn out when `COc1cc(Nc2nccc(Nc3ccc4c(C)n[nH]c4c3)n2)cc(OC)c1OC` was run?
Its inhibition is 54.8%.

For `COC(=O)c1sc(-n2cnc3cc(OC)c(OC)cc32)cc1OCc1ccccc1C(F)(F)F`, which inhibition is on record?
Its inhibition is 3.16%.

`N#Cc1c(NC(=O)c2ccc(F)cc2)sc2c1CCCC2` was tested. Which inhibition did it give?
Its inhibition is 0.04%.

For `NS(=O)(=O)c1ccc(Nc2ncc(-c3ccccc3)o2)cc1`, which inhibition is on record?
Its inhibition is 1.72%.

Which inhibition does the source give for `CCn1cc(-c2ccnc3[nH]ccc23)c(-c2cccc(NC(=O)Nc3ccc(OCc4ccccc4)cc3)c2)n1` here?
Its inhibition is 3.47%.

Which inhibition does the source give for `c1ccc(-c2nc3n(c2-c2ccc4c(c2)OCO4)CCC3)nc1` here?
Its inhibition is 1.11%.
